Reference: PubChem BioAssay AID720591 (Broad Institute, 2013)
The whole screen tested about 1,200 compounds, of which about 60 (5%) were called active. Not shown: some 1% with an inconclusive outcome.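 How the source made its calls: active means Decreasing signal and fitted IC50 at most twice the top valid tested dose; inconclusive means Bad fit or a level curve showing 30 to 70% inhibition; inactive means the rest.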 Not all results are given here. Entries with a potency or affinity are not part of this list.

molecular target: NAD-dependent protein deacylase sirtuin-5, mitochondrial (Homo sapiens) (UniProt Q9NXA8); experiment: sirtuin-5 deacylation blockers, concentration series – biochemical, fluorescence imaging, cherry-pick, set 5, dose response (AID 720591); details: Purified SirT5, succinyl-peptide AMC, trypsin-coupled fluorescence; series mostly up to 15 µM; activity change, negative = inhibition: at the top concentration;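 further: 0% = median of neutral control wells and -100% = median of positive control wells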
Sequence (Q9NXA8 whole entry, looked up): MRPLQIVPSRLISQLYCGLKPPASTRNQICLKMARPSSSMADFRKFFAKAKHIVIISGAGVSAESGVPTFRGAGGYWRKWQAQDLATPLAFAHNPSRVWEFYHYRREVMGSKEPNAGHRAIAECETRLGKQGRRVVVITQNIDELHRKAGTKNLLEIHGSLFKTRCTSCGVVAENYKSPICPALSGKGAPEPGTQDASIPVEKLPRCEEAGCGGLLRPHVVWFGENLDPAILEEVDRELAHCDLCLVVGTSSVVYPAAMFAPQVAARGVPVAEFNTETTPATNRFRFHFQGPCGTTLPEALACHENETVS

Activity change, negative = inhibition, inactive:
Cc1ccc(CNC(=O)CCCCCNC(=O)N2CCn3c2nc2ccccc23)cc1 -20.1%
O=C(NC1CCCCC1)c1ccc(S(=O)(=O)c2ccccc2)cc1 -29.3%
CCOC(=O)C1CCN(C(=O)Cn2cc(C(=O)OC)c3ccccc32)CC1 -21.2%
COc1ccc(NC(=O)CN2CCN(c3ccccn3)CC2)cc1Cl 5.95%
C=C(C)COc1ccc(-c2ncncc2-c2ccc(OC)cc2)c(O)c1 4.58%
COc1ccc(-c2csc3nc(C(C)C)oc(=O)c23)cc1OC -30.7%
Cn1cc(C(=O)NCCc2ccccc2)c(=O)c2cc(S(=O)(=O)N3CCOCC3)ccc21 3.07%
CC(C)c1ccccc1NC(=O)c1cnccn1 -32.5%
O=C(c1ccccc1)c1coc2ccc(O)c(Cl)c12 -19.4%
Nc1nc(-c2ccc(C(=O)O)cc2)cs1 -22.5%
O=C(O)CCC(=O)Nc1ccc(-c2nc3ccc(C(=O)c4ccccc4)cc3[nH]2)cc1 -28.6%
CC(C)(C)C(=O)Oc1cccc(Nc2ncnc3ccccc23)c1 -14.3%
Cc1ccc(S(=O)(=O)NCC(=O)OCC(=O)NCc2ccc(F)cc2)cc1 -17%
Cc1nnc(SCC(=O)Nc2ncc3c(n2)CC(c2ccccc2)CC3=O)s1 (stereo unspecified) -14%
Cc1ccc(S(=O)(=O)Nc2ccc(N(C)C)cc2)cc1 -8.19%
COc1ccc(N2CC(NC(=O)N3CCc4ccccc43)CC2=O)cc1OC (stereo unspecified) -30%
CN(C)CCOC(=O)NCC12CC3CC(CC(C3)C1)C2 -14.8%
C[C@@H]1CN([C@@H](C)CO)C(=O)CCCn2nncc2CO[C@H]1CN(C)C(=O)C1CCCCC1 -4.24%
CCCCCCN1C[C@@H](O)[C@H](n2cc(COC(=O)c3ccccc3)nn2)C[C@@H]1c1ccc(C)cc1 11.7%
C[C@H]1COc2cc(NCCO)ccc2S(=O)(=O)N1 19.8%
Cc1ccc(S(=O)(=O)N2C[C@@H]3CCCC[C@@H]3[C@@H](C)[C@H]2c2cn(Cc3ccccc3)c3ncccc23)cc1 14.3%
CCOc1ccccc1NC(=O)CN1c2cccc3cccc(c23)S1(=O)=O 12.7%
Nn1c(C2CCC2)nc2cc(Cl)ccc2c1=O -25.2%
CCC(C)C(CO)NCCCn1cnc2c(SC)ncnc21 (stereo unspecified) 4.95%
Cc1csc(NC(=O)c2cc3ccccc3o2)n1 12.3%
Cc1nc(NC(=O)c2cc3ccccc3o2)sc1C 7.97%
Cc1ccc(OCCNC(=O)C2CCCCC2)cc1 7.97%
Cc1cc(C)c2c(CN3CCOCC3)cc(=O)oc2c1 2.2%
COc1ccc(CNC(=O)CCn2ccc3cc(S(=O)(=O)N4CCCC4)ccc32)cc1 -22.9%
COc1ccc(CN(C(=O)c2ccco2)c2ccccc2)cc1 13.5%
COc1ccc(CN(C(=O)c2ccco2)c2ccc(C)cc2)cc1OC -33.2%
CN1C(=O)[C@H]2[C@@H](C3CC3)N3C(=O)CN(CCO)C(=O)[C@@]3(Cc3ccccc3)[C@H]2C1=O -16.4%
CCOc1ccc(-c2noc(CCCC(=O)NC3CCCC3)n2)cc1OC 1.29%
CCCCCNC(=O)C(c1cc2ccccc2o1)n1c(=O)c(-c2ccccc2)nc2ccccc21 (stereo unspecified) -20.3%
CCCCCCNC(=O)c1ccc(Br)o1 2.66%
COc1ccc(CCNC(=O)COC(=O)CCC(=O)c2ccc(F)cc2)cc1OC 16.3%
COc1cc(C(=O)NCC2(N(C)C)CCCCC2)ccc1OCc1ccccc1 5.49%
Cn1c(NCCCO)nc2c1c(=O)n(Cc1ccccc1F)c(=O)n2C 5.2%
CC(=O)c1cc(-c2ccc(F)cc2)n(CCC(=O)NC(C)(C)C)c1C 40.1%
COC(CNC(=O)CC1C(=O)N(Cc2ccccc2)C(C)c2nc3ccccc3n21)OC (stereo unspecified) 16.8%
CCCCNC(=O)C[C@@H]1C[C@@]2(C(=O)OC)CC(C)(C)CC=C2N(Cc2ccco2)C1=O 2.48%
Cc1ccc(S(=O)(=O)N2C[C@@H](C)[C@]3(C2)[C@H](O)[C@H](OC(=O)NCc2ccco2)C[C@H]2C(=O)N(c4ccccc4)C(=O)[C@H]23)cc1 -12.3%
OC[C@@H]1CN(Cc2cccs2)C[C@H](n2cnc3c(Nc4ccccc4)ncnc32)O1 1.28%
CCc1cc2c(=O)c(-c3nc4ccccc4n3C)coc2c(CN2CCCCC2)c1O 32.2%
Cc1ccc(NC(=O)c2ccc3c(c2)CCN3S(C)(=O)=O)cc1 11.9%
Cc1cc(C)cc(N(C(=O)CCC(=O)Nc2cc(C)on2)C(C(=O)NC2CCCC2)c2ccco2)c1 (stereo unspecified) -2.73%
COc1ccc(CC(=O)NCC2CCCN(Cc3ccc(OC(F)(F)F)cc3)C2)cc1 (stereo unspecified) -23.7%
CCOC(=O)C(Cc1ccc(NC(C)=O)cc1)N1C(=O)c2ccccc2C1=O (stereo unspecified) -8.71%
O=C(OCC(=O)N1CCCC1)c1cc(Br)ccc1Cl -18.6%
COc1ccccc1-c1cc(C(=O)NC(C)C)no1 -1.51%
Oc1ccc(-c2n[nH]c(C(F)(F)F)c2-c2ccccc2)c(O)c1 -7.08%
CC1c2nc3ccccc3n2C(CC(=O)NC2CC2)C(=O)N1Cc1ccccc1 (stereo unspecified) 4.72%
Cc1ccc(Cn2c(N3CCN(C)CC3)nc3c2c(=O)[nH]c(=O)n3C)cc1 -22.3%
Cn1c(=O)[nH]c(=O)c2c1nc(N1CCNCC1)n2Cc1ccccc1 15.6%
Oc1ccc(-c2nccc(-c3ccc(Cl)cc3Cl)n2)cc1 -31.7%
Cc1ccc(-c2nc3c(Cl)cc(C(F)(F)F)cn3c2Cc2cccc(F)c2)cc1 6.86%
CC(=O)c1cccc(NC(=O)CCS(=O)(=O)c2ccc(Br)s2)c1 -17.1%
O=C(Nc1ccc2c(c1)OCCO2)C(c1ccnc2ccccc12)N1CCN(c2ccc(F)cc2)CC1 (stereo unspecified) 18.7%
C=CC[C@H](CC(=O)N(CCO)Cc1ccccc1)C(=O)N[C@@H](COC(=O)[C@H](CC=C)CC(=O)OC(C)(C)C)Cc1c[nH]c2ccccc12 17%
CSc1nc(N)nc2c1ncn2CC(=O)NCC1CCCO1 (stereo unspecified) 5.49%
O=C(NCc1ccc(F)cc1)C1CC(=O)N(C2CCCCC2)C1 (stereo unspecified) -24.7%
O=C(Nc1ccccc1Cl)c1cccs1 -20.1%
Cc1cc(C)c(NC(=O)CN(C)C(=O)CNC(=O)c2cccs2)c(C)c1 -17.8%
COc1ccccc1CCNS(=O)(=O)c1cc2c3c(c1)C(C)C(=O)N3CCC2 (stereo unspecified) -29.6%
COc1ccc(Nc2oc(-c3ccco3)nc2S(=O)(=O)c2ccc(F)cc2)cc1 -8.04%
Cc1nn(CC(=O)N(C)C)c(=O)c2ccccc12 -8.69%
Cc1ccc(S(=O)(=O)c2nc(Cc3ccccc3)oc2N2CCOCC2)cc1 -13.3%
Cc1ccc(C(C(=O)NC(C)(C)C)N(C(=O)CCC(=O)Nc2ccccn2)c2ccccc2F)cc1 (stereo unspecified) -3.12%
CO/N=C(\C(=O)N[C@@H]1C(=O)N2C(C(=O)O)=C(COC(C)=O)CS[C@H]12)c1csc(N)n1 (stereo in doubt) -15.9%
Cc1ccc(-c2ccc(=O)n(CC(=O)Nc3ccc4c(c3)OCCO4)n2)cc1 16.6%
COc1ccc(N2CCN(C(=O)CN(C)S(=O)(=O)c3cc(C)ccc3OC)CC2)cc1 -6.06%
N[C@@H](CO)c1nnc([C@H](Cc2ccc(O)cc2)NC(=O)C2CCNCC2)o1 -9.88%
O=S(=O)(CCc1ccncc1)c1ccc(Cl)cc1 7.83%
NCC(O)CN(c1ccccc1)c1ccccc1 (stereo unspecified) 0.799%
O=C(c1cccc(F)c1)N1CCCC(C(=O)N2CCCCCC2)C1 (stereo unspecified) 16.1%
O=C(c1cccc(F)c1)N1CCCC(C(=O)N2CCCCC2)C1 (stereo unspecified) -26.3%
CC(=O)Nc1ccc(S(=O)(=O)Nc2ccc(-n3cnnn3)cc2)cc1 -11.7%
O=C(Nc1ccc(F)cc1)C1CC(=O)n2ncnc2N1 (stereo unspecified) -19.7%
C[C@H](CO)N1C[C@H](C)[C@@H](CN(C)Cc2ccccn2)Oc2ncc(Br)cc2C1=O -20.5%
Cc1csc(NC(=O)CSc2sc3c(O)cc(=O)[nH]c3c2C#N)n1 -33.2%
N#Cc1c(SCC(=O)Nc2nccs2)sc2c(O)cc(=O)[nH]c12 -20.5%
CC(=O)N1N=C(N)SC12CCCC2 -1.47%
C[C@H]1CN([C@@H](C)CO)C(=O)c2cc(Br)cnc2O[C@H]1CN(C)C(=O)c1ccccn1 24.1%
C[C@@H]1CN([C@H](C)CO)C(=O)CCCn2nncc2CO[C@H]1CN(C)C(=O)Nc1cccc2ccccc12 11.2%
CC(C)NC(=O)N(C)C[C@@H]1OCc2cnnn2CCCC(=O)N([C@@H](C)CO)C[C@H]1C 10.8%
Cc1ccnc(NS(=O)(=O)c2ccc(NC(=O)Cc3ccc(F)cc3)cc2)n1 18%
Cc1noc(C)c1COc1ccc(C(=O)N2CCN(S(=O)(=O)c3cccc(F)c3)CC2)cc1 -6.62%
COc1ccc(NC(=O)CN(c2ccc(Cl)cc2)S(C)(=O)=O)cc1OC 3.15%
O=C(COC(=O)CC1CC2CCC1C2)Nc1ccc(F)cc1 (stereo unspecified) 6.05%
O=C(COC(=O)CC1CC2CCC1C2)NCc1ccccc1 (stereo unspecified) 15.9%
COc1ccccc1OCCSc1nc2ccccc2n1CC(O)CO (stereo unspecified) -18.9%
COc1cc(C(=O)NCCCc2nc3ccccc3n2Cc2cc(C)ccc2C)cc(OC)c1OC 9.81%
c1ccc(CCc2nc(-c3ccc(-n4cccc4)cc3)no2)cc1 16.5%
Cc1ccc(-c2noc(CN(C)C(=O)c3ccc(Br)o3)n2)cc1 -17.4%
Cc1ccc(CNC(=O)C2CCCN(S(=O)(=O)N3CC(C)CC(C)C3)C2)cc1 (stereo unspecified) -20.4%
O=C(COc1ccccc1)Nc1ncn[nH]1 -8.98%
COc1cc(C)c(CN2CCN(CC(=O)Nc3ccccc3C(=O)NC3CC3)CC2)cc1OC -25.6%
O=C1CCC(C(=O)N2CCCCCC2)CN1Cc1cccc(C(F)(F)F)c1 (stereo unspecified) -29.3%
CCOC(=O)c1c(C)[nH]c(C)c1C(=O)COC(=O)c1cccc(C)c1O -9.02%
CCOC(=O)c1c(C)[nH]c(C)c1C(=O)COC(=O)c1cc2ccccc2cc1O 7.04%
CCOc1ccc(CCNC(=O)Cn2nc(C)c3c(C)n(-c4ccccc4)nc3c2=O)cc1 -21.5%
COC(=O)[C@]12CCCCC=C1N(Cc1cccc3ccccc13)C(=O)[C@H](CC(=O)NCC1CCCCC1)C2 -6.36%
CC1=C(C(=O)N2CCOCC2)CC(CC(=O)NCC2CCCCC2)C(=O)N1CCC1=CCCCC1 (stereo unspecified) 31.4%
NC(=O)c1ccc(NC(=O)CCCc2nc(-c3ccccc3Cl)no2)cc1 -28.1%
Cc1ccc2c(c1)CO[C@@]21O[C@H](CCO)C[C@H](O)[C@H]1O 3.11%
Cc1ccc(NC(=O)C2CCN(C(=O)c3ccco3)CC2)cc1 12%
Cc1cccc(NC(=O)C2CCN(C(=O)c3ccco3)CC2)c1C -16.4%
CC(C)CCN1CCN(Cc2cnc(N3CCCC3)s2)CC1CCO (stereo unspecified) 10.1%
O=C(Cc1cccs1)N1CCN(S(=O)(=O)c2ccc(Cl)c(C(F)(F)F)c2)CC1 -18.7%
C/C(N)=C(/C#N)C(=O)CSc1nnc(Nc2ccccc2)s1 -26.5%
CCSc1nnc(NC(=O)Cc2ccc(OC)cc2)s1 -29.4%
Cc1ccc(OCCSc2nc3ccccc3n2CCC(=O)O)cc1 -29.2%
CCc1ccc(S(=O)(=O)c2ccc(-n3nc(C)cc3N)cc2)cc1 21.2%
c1ccc(CCn2nnc3ccccc32)cc1 16.6%
CCOC(=O)c1c(-c2ccc(C)cc2)csc1NC(=O)CCN1CC(C)OC(C)C1 (stereo unspecified) 10.9%
CC1C(=O)N2CCCc3cc(S(=O)(=O)N4CCCCC4)cc1c32 (stereo unspecified) 10.4%
CCCNC(=O)CC1C(=O)N(Cc2ccccc2)C(C)c2nc3ccccc3n21 (stereo unspecified) -35.5%
CCCCNC(=O)CC1C(=O)N(Cc2ccccc2)C(C)c2nc3ccccc3n21 (stereo unspecified) -23.2%
CCCCCCN1CCN(C2CN(C3CCCCC3)S(=O)(=O)C2)CC1 (stereo unspecified) 24.6%
CCN(c1ccccc1)S(=O)(=O)c1nnc(NC(=O)C(C)(C)C)s1 -1.58%
COc1ccc(C(CNC(=O)c2cccc(S(=O)(=O)N3CCCCC3)c2)N2CCCC2)cc1 (stereo unspecified) -22.6%
